Measured values published in PubChem BioAssay AID1159580 (chemical genetic matrix, 2015).
About 2,000 (36%) of roughly 5,500 compounds were called active. Roughly 18% stayed inconclusive and do not appear here. Cut-off read from the data, not from the text of the source: active = normalized growth mostly below about 0.91 (no sharp cut-off); inconclusive = no clear call, values can overlap the other calls; inactive = mostly above about 0.92. The list shows a part of the results.

Assay: chemical genetic growth profiling, strain panel (AID 1159580);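 note: tested at 20 µM; growth read once vehicle control cultures reached saturation at 30 °C; 1 = growth at the plate median or of vehicle wells; lower values mean less growth of the strain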
Conditions: growth OD

Measured: normalized growth

COc1ccc2cc([C@H](C)CO)ccc2c1
inactive: S. cerevisiae deletion strains, locus YJR066W, strain TOR1, active compounds read low 0.935 | S. cerevisiae deletion strains, locus YJR075W, strain HOC1, active compounds read low 0.998 | S. cerevisiae deletion strains, locus YKL009W, strain mrt4, active compounds read low 0.935 | S. cerevisiae deletion strains, locus YKL068W, active compounds read low 0.975 | S. cerevisiae deletion strains, locus YKL085W, strain MDH1 (second series), active compounds read low 0.949 | S. cerevisiae deletion strains, locus YKL085W, strain MDH1, active compounds read low 0.949 | S. cerevisiae deletion strains, locus YKL160W, strain elf1, active compounds read low 1 | S. cerevisiae deletion strains, locus YKL190W, strain CNB1, active compounds read low 0.995 | S. cerevisiae deletion strains, locus YKR001C, strain vps1, active compounds read low 0.97 | S. cerevisiae deletion strains, locus YKR026C, strain gcn3, active compounds read low 1.01 | S. cerevisiae deletion strains, locus YKR091W, strain srl3, active compounds read low 1.01 | S. cerevisiae deletion strains, locus YLL001W, strain dnm1, active compounds read low 1.01 | S. cerevisiae deletion strains, locus YLL026W, active compounds read low 1.01 | S. cerevisiae deletion strains, locus YLL041C, strain sdh2, active compounds read low 1.01 | S. cerevisiae deletion strains, locus YLR027C, strain aat2, active compounds read low 1.01 | S. cerevisiae deletion strains, locus YLR039C, strain RIC1, active compounds read low 0.991 | S. cerevisiae deletion strains, locus YLR058C, strain SHM2, active compounds read low 0.977 | S. cerevisiae deletion strains, locus YLR102C, strain apc9, active compounds read low 0.966 | S. cerevisiae deletion strains, locus YLR113W, strain HOG1, active compounds read low 0.929 | S. cerevisiae deletion strains, locus YLR221C, strain rsa3, active compounds read low 1.01 | S. cerevisiae deletion strains, locus YLR258W, strain gsy2, active compounds read low 1.01 | S. cerevisiae deletion strains, locus YLR262C, strain YPT6 (second series), active compounds read low 1.01 | S. cerevisiae deletion strains, locus YLR262C, strain YPT6, active compounds read low 0.9 | S. cerevisiae deletion strains, locus YLR268W, strain sec22, active compounds read low 1.03 | S. cerevisiae deletion strains, locus YLR320W, strain mms22, active compounds read low 1.02 | S. cerevisiae deletion strains, locus YLR330W, strain CHS5, active compounds read low 0.992 | S. cerevisiae deletion strains, locus YLR342W, strain FKS1 (second series), active compounds read low 0.969 | S. cerevisiae deletion strains, locus YLR342W, strain FKS1, active compounds read low 1.01 | S. cerevisiae deletion strains, locus YLR357W, strain rsc2, active compounds read low 1 | S. cerevisiae deletion strains, locus YLR370C, strain arc18, active compounds read low 1.01 | S. cerevisiae deletion strains, locus YLR371W, strain rom2, active compounds read low 0.918 | S. cerevisiae deletion strains, locus YLR384C, strain iki3, active compounds read low 1.01 | S. cerevisiae deletion strains, locus YLR418C, strain cdc73, active compounds read low 0.968 | S. cerevisiae deletion strains, locus YML016C, strain PPZ1, active compounds read low 0.989 | S. cerevisiae deletion strains, locus YML032C, strain rad52, active compounds read low 0.989 | S. cerevisiae deletion strains, locus YML120C, strain ndi1, active compounds read low 1.01 | S. cerevisiae deletion strains, locus YMR058W, strain fet3, active compounds read low 1.01 | S. cerevisiae deletion strains, locus YMR078C, strain ctf18, active compounds read low 0.969 | S. cerevisiae deletion strains, locus YMR125W, strain sto1, active compounds read low 1.01 | S. cerevisiae deletion strains, locus YMR129W, active compounds read low 1.02 | S. cerevisiae deletion strains, locus YMR205C, strain PFK2, active compounds read low 1.02 | S. cerevisiae deletion strains, locus YMR223W, strain ubp8, active compounds read low 0.964 | S. cerevisiae deletion strains, locus YMR231W, strain pep5, active compounds read low 1.01 | S. cerevisiae deletion strains, locus YMR263W, strain SAP30, active compounds read low 0.985 | S. cerevisiae deletion strains, locus YMR307W, strain GAS1, active compounds read low 1.04 | S. cerevisiae deletion strains, locus YNL067W, strain RPL9B, active compounds read low 0.991 | S. cerevisiae deletion strains, locus YNL071W, strain lat1, active compounds read low 1.01 | S. cerevisiae deletion strains, locus YNL128W, strain TEP1, active compounds read low 0.979 | S. cerevisiae deletion strains, locus YNL153C, strain GIM3, active compounds read low 0.996 | S. cerevisiae deletion strains, locus YNL183C, strain NPR1, active compounds read low 0.917 | S. cerevisiae deletion strains, locus YNL209W, strain ssb2, active compounds read low 1.01 | S. cerevisiae deletion strains, locus YNL233W, strain BNI4, active compounds read low 1.01 | S. cerevisiae deletion strains, locus YNL248C, strain rpa49, active compounds read low 0.968 | S. cerevisiae deletion strains, locus YNL250W, strain rad50, active compounds read low 0.956 | S. cerevisiae deletion strains, locus YNL271C, strain bni1, active compounds read low 0.979 | S. cerevisiae deletion strains, locus YNL298W, strain CLA4, active compounds read low 0.949 | S. cerevisiae deletion strains, locus YNL307C, strain MCK1, active compounds read low 0.97 | S. cerevisiae deletion strains, locus YNL322C, strain KRE1 (second series), active compounds read low 1.01 | S. cerevisiae deletion strains, locus YNL322C, strain KRE1, active compounds read low 0.996 | S. cerevisiae deletion strains, locus YNR049C, strain mso1, active compounds read low 1.01 | S. cerevisiae deletion strains, locus YNR052C, strain pop2, active compounds read low 0.975 | S. cerevisiae deletion strains, locus YOL006C, strain TOP1, active compounds read low 0.91 | S. cerevisiae deletion strains, locus YOL012C, strain htz1 1.3 | S. cerevisiae deletion strains, locus YOL147C, strain pex11, active compounds read low 0.941 | S. cerevisiae deletion strains, locus YOR001W, strain rrp6, active compounds read low 1.02 | S. cerevisiae deletion strains, locus YOR061W, strain CKA2, active compounds read low 0.968 | S. cerevisiae deletion strains, locus YOR069W, strain VPS5, active compounds read low 0.988 | S. cerevisiae deletion strains, locus YOR070C, strain gyp1, active compounds read low 1.01 | S. cerevisiae deletion strains, locus YOR080W, strain dia2, active compounds read low 1.01 | S. cerevisiae deletion strains, locus YOR083W, strain WHI5, active compounds read low 1.01 | S. cerevisiae deletion strains, locus YOR106W, strain vam3, active compounds read low 1 | S. cerevisiae deletion strains, locus YOR136W, strain idh2, active compounds read low 0.977 | S. cerevisiae deletion strains, locus YOR144C, strain elg1, active compounds read low 0.978 | S. cerevisiae deletion strains, locus YOR184W, strain ser1, active compounds read low 0.95 | S. cerevisiae deletion strains, locus YOR231W, strain MKK1, active compounds read low 0.937 | S. cerevisiae deletion strains, locus YOR265W, strain rbl2, active compounds read low 1.01 | S. cerevisiae deletion strains, locus YOR270C, strain vph1, active compounds read low 0.997 | S. cerevisiae deletion strains, locus YOR290C, strain snf2, active compounds read low 0.998 | S. cerevisiae deletion strains, locus YOR316C, strain cot1, active compounds read low 0.976 | S. cerevisiae deletion strains, locus YPL051W, strain arl3, active compounds read low 1.01 | S. cerevisiae deletion strains, locus YPL055C, strain LGE1, active compounds read low 0.98 | S. cerevisiae deletion strains, locus YPL078C, strain atp4, active compounds read low 1.01 | S. cerevisiae deletion strains, locus YPL106C, strain sse1, active compounds read low 1.04 | S. cerevisiae deletion strains, locus YPL240C, strain hsp82, active compounds read low 1.01 | S. cerevisiae deletion strains, locus YPL241C, strain CIN2, active compounds read low 0.985 | S. cerevisiae deletion strains, locus YPL256C, strain CLN2, active compounds read low 0.924 | S. cerevisiae deletion strains, locus YPR119W, strain clb2, active compounds read low 0.971 | S. cerevisiae deletion strains, locus YPR141C, strain kar3, active compounds read low 0.959 | S. cerevisiae deletion strains, locus YPR163C, strain tif3, active compounds read low 0.978 | S. cerevisiae deletion strains, locus YPR167C, strain met16, active compounds read low 0.977 | S. cerevisiae deletion strains, strain wtn01, active compounds read low 0.968 | S. cerevisiae strains, strain wild type, active compounds read low 0.979
